Measurements reported in PubChem BioAssay AID651899 (Broad Institute, 2012).
Results with a measured potency or affinity are listed apart. The source made the active and inactive calls. No rule for the calls is given here.

Test: cytotoxicity in HEK293 cells, dose response, cytotoxicity control, cell-based, plate reader, cherry-pick (AID 651899);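 also: cells exposed to compound for 48 hours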
Details: series mostly up to 26 µM

Structure (SMILES) | outcome
CC(=O)c1c(C)[nH]c(C(=O)Nc2cccnc2)c1C | inactive
COc1ccc(C(=O)Nc2ccc(Cn3ccnc3)cc2)cc1OC | inactive
CC(=O)Nc1ccc2nc(-c3cccnc3)[nH]c2c1 | inactive
CCc1c(C(=O)NCCc2ccc(OC)c(OC)c2)[nH]c(C)c1C(C)=O | inactive
O=C1CCCc2c1cc(C(=O)NCc1ccco1)c(=O)n2-c1ccc(Cl)cc1 | inactive
CC(CNC(=O)CCCn1ncn2c(cc3occc32)c1=O)c1ccccc1 (stereo not drawn) | inactive
CC1(C)CC(=O)C=C(c2ccc3ncccc3c2)C1 | inactive
COc1ccc([N+](=O)[O-])cc1C(=O)NC1CCN(Cc2ccccc2)CC1 | inactive
CC(=O)c1ccc(C(=O)N2CCCC(Nc3ccc(C(C)C)cc3)C2)s1 (stereo not drawn) | inactive
CCCC(=O)Nc1cccc(NC(=O)c2ccc(C)c([N+](=O)[O-])c2)c1 | inactive
COc1cc2c(cc1NC(=O)c1cccnc1)CCCC2 | inactive
CC(=O)c1ccc(N2CCN(C(=O)c3ccc4nc[nH]c4c3)CC2)cc1 | inactive
CC1(C(=O)NCc2ccc(F)c(F)c2)Cc2c(-c3cccc(C(N)=O)c3)ccnc2O1 (stereo not drawn) | inactive
CCNC(=O)[C@H]1[C@H](CO)[C@H]2Cn3c(ccc(-c4cccc(F)c4)c3=O)[C@H]2N1C(=O)Cc1cccnc1 | inactive
CCN(CC)CCNC(=O)c1cn(CC)c2ccc(S(=O)(=O)N3CCc4ccccc4C3)cc2c1=O | inactive
CC(=O)c1ccc(N2CCN(C(=O)Cc3ccccc3)CC2)c(F)c1 | inactive
O=C(Nc1ccc2snnc2c1)N1CCOCC1 | inactive
O=C(c1ccc(Br)s1)N1CCN(Cc2ccc3c(c2)OCO3)CC1 | inactive
CCOCCCNC(=O)CSc1nc2nc(C)c(Cc3ccccc3)c(C)n2n1 | inactive
CCC(=O)N1CC[C@@H]2[C@H]1c1cc(-c3cccc(F)c3)ccc1N(C)[C@H]2CO | inactive
CN(C)C(=O)C[C@@H]1C[C@@H]2c3cc(NC(=O)c4cccnc4)ccc3O[C@@H]2[C@@H](CO)O1 | inactive
O=C(C[C@H]1C[C@H]2c3cc(NC(=O)c4cccnc4)ccc3O[C@H]2[C@H](CO)O1)NCc1ccccn1 | inactive

Structure (SMILES) | outcome
O=C(c1ccccc1F)N1CC[C@@H]2[C@H](CO)Nc3ccc(Br)cc3[C@@H]21 | inactive
C[C@@H](C(=O)N1CCN(Cc2ccc3c(c2)OCO3)CC1)n1nnc2ccccc2c1=O | inactive
COC(=O)c1sc(N)c(C(=O)OC)c1CSc1nnc(-c2ccccc2Cl)n1C | inactive
COc1cc(-c2n[nH]c(=S)n2-c2cccc(C(F)(F)F)c2)cc(OC)c1OC | inactive
COc1ccc(C(C)NC(=O)Nc2ccc(C(C)=O)cc2)cc1OC (stereo not drawn) | inactive
CC(=O)c1ccc(NC(=O)COC(=O)Cc2ccsc2)cc1 | inactive
Cc1ccccc1S(=O)(=O)NCC[C@H]1CC[C@@H](NC(=O)Nc2cccc(F)c2)[C@H](CO)O1 | inactive
COc1ccc(NC(=O)c2ccc(-n3cncn3)c([N+](=O)[O-])c2)cc1OC | inactive
COc1cc(-c2n[nH]c(=S)n2Cc2ccccc2)cc(OC)c1OC | inactive
Cc1c2cnn(CC(=O)NCc3ccccn3)c(=O)c2c(C)n1Cc1ccc(Cl)cc1 | inactive
O=C(C[C@@H]1C[C@@H]2c3cc(NC(=O)c4cccnc4)ccc3O[C@@H]2[C@@H](CO)O1)NCc1cccc(F)c1 | inactive
O=C(Nc1ccc2c(c1)[C@H]1C[C@@H](CC(=O)N3CCc4ccccc4C3)O[C@H](CO)[C@H]1O2)c1cccnc1 | inactive
O=C(C1CCCN(S(=O)(=O)c2cccnc2)C1)N1CCn2c1nc1ccccc12 (stereo not drawn) | inactive
CN1c2ccc(-c3cccc(F)c3)cc2[C@H]2[C@H](CCN2C(=O)c2ccncc2)[C@@H]1CO | inactive
Cc1nc2nc(SCC(=O)N3CCOCC3)nn2c(C)c1Cc1ccccc1 | inactive
COc1ccc(CCN(C)c2ccc(C(N)=O)cc2[N+](=O)[O-])cc1OC | inactive
O=c1[nH]c(N2CCN(Cc3ccc4c(c3)OCO4)CC2)nc2c1CCCC2 | inactive
COc1cccc(NC(=O)N2C[C@H](O)COC[C@@H]3O[C@@H](CC(=O)N(C)C)CC[C@H]32)c1 | inactive
COC(=O)C[C@@H]1CC[C@@H]2[C@H](COC[C@@H](O)CN2C(=O)Nc2cccc(F)c2)O1 | inactive
O=C(CSc1nc2c(c(=O)n1-c1ccccc1)SCC2)N1CCN(c2ccccc2)CC1 | inactive
COC(=O)C[C@@H]1C[C@@H]2c3cc(NC(=O)c4cccnc4)ccc3O[C@@H]2[C@@H](CO)O1 | inactive
